Source: ChEMBL document CHEMBL3988442, “University of Dundee, Small-Polar-MMV Screening Library” (2021)

What follows are compounds tested against T1, Arginase-2, mitochondrial (Homo sapiens) (UniProt P78540) (assay: in vitro enzyme assay to detect the production of urea directly proportional to the activity of Arginase II). Details: 33.3 µM.
T1 sequence (whole entry): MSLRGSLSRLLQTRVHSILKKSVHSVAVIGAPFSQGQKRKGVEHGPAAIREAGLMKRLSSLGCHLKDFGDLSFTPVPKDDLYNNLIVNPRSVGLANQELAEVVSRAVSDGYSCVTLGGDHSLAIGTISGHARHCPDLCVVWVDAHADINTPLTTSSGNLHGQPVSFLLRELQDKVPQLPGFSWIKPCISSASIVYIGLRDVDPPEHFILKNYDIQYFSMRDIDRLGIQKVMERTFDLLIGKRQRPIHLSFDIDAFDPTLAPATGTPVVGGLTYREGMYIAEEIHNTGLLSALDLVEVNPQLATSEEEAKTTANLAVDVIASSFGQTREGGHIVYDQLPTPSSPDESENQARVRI
Assay type: functional
Parameters: scale not given: in the data most compounds retested in dose-response had high values

| SMILES | Percent Effect |
| --- | --- |
| O=C(CSc1ccc(F)c(F)c1)NS(=O)(=O)c1ccc2c(c1)OCCO2 | 1.23% |
| CC1COCCN1C(=O)c1cccc(OCc2cscn2)c1 (stereo not given) | -4.1% |
| Cc1[nH]ccc1C(=O)N1CCCC(c2nccn2Cc2cscn2)C1 (stereo not given) | 57% |
| O=C(c1ccc(C(F)(F)F)nc1)N1CCCC(n2cncn2)C1 (stereo not given) | 5.33% |
| Cc1ccc2oc(C(=O)N3CCC(C(=O)N4CCCC4)CC3)cc2n1 | 6.56% |
| Cc1ccc(N2CCCN(C(=O)c3c(C)oc(C)c3C)CC2)nn1 | -0.887% |
| CN(c1ccncn1)C1CC2(CCN(C(=O)c3ccsc3)C2)C1 (stereo not given) | -4.42% |
| CCc1nc(C2CCCN2C(=O)c2ncoc2CC)no1 (stereo not given) | -4.92% |
| CCc1c(C)nn(CCNC(=O)C2CCCN(C(=O)N(C)C)C2)c1C (stereo not given) | 6.64% |
| CCn1ncnc1C1CC(=O)NCc2nc3ccccn3c21 (stereo not given) | 10.8% |
| Cc1nc(CN2CCCC(CCc3ccc(F)cc3F)C2)c[nH]1 (stereo not given) | 1.05% |
| COc1ccc(C2CC(=O)Nc3c2nc2n3CCCC2)cc1OC (stereo not given) | 0.35% |
| O=C(c1cc(Cl)c2c(c1)OCO2)N1CCCC(n2ccnc2)C1 (stereo not given) | 0% |
| Cc1ccccc1N1CC2(CCN(S(=O)(=O)C3CC3)C2)CC1=O (stereo not given) | 4.57% |
| CCc1nc(CN2CCCN(C(=O)COCC3CC3)CC2)cs1 | 0.82% |
| O=C1CN(Cc2ccc(-c3ccccc3C(=O)O)cc2)CCN1 | -1.33% |
| Cc1cn2c(n1)CCC(NC(=O)c1cc(Br)cn1C)C2 (stereo not given) | -1.33% |
| COCc1ncc(CN2CCC(Oc3ccccc3OC)CC2)cn1 | 3.85% |
| Cn1cc(N2CC3(COCCN(Cc4ccsc4)C3)OCC2=O)cn1 (stereo not given) | 0.405% |
| CC(C)c1nn(C)c(N2CCOCC2)c1CNCC(=O)N(C)C | 3.69% |
